# Hits are enriched below; roughly 13% of the tested compounds scored in any of these assays.
# Marburg entry inh = blocks Marburg virus binding to or entry into cells | hit rate 1.8% among 300,000 | Potency, µM (doses to about 37.8 µM), for inactives: top-dose activity change, negative = inhibition, actives largely listed as inhibitors | AID 540276 | Marburg virus pseudotyped entry inhibition, cell reporter; calls by dose curve; tested in HEK293 cells; further: potency means the concentration at half of the fitted maximal effect; on the % scale 0 is the no-effect control and ±100 the full control effect
# HCV inhibitor = inhibitors of hepatitis C virus infection; Huh7.5.1 HCVcc-Cre infection, luciferase reporter, 44 h; Potency, µM (top dose mostly 41.8 µM), without a hit: top-dose activity change, negative = inhibition, hits mostly inhibitors; hit rate 3.4% among 340,000; active means well fitted inhibition curve with a large enough effect; inconclusive means small, poorly fitted or top-dose-only effect, or another doubt; inactive means no such curve, though single readings can be large or run the other way; further: potency means the concentration at half of the fitted maximal effect; on the % scale 0 is the no-effect control and ±100 the full control effect
#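 After 44 h co-culture of compound, cells and HCVcc-Cre (~0.5 moi), substrate is added for 15 min at room temperature and luciferase measured over 15 sec. Cells were seeded at 1,000/well and pre-cultured 4 h.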
# FMDV inh = blocks foot and mouth disease virus | FMDV antiviral cell-based qHTS | Potency, µM (top dose mostly 57.9 µM), without a hit: top-dose activity change, negative = inhibition, most hits filed as inhibitors | hit rate 1.2% among 410,000; calls by dose curve; tested in HEK293T cells; further: read-out not given here; potency means the concentration at half of the fitted maximal effect; on the % scale 0 is the no-effect control and ±100 the full control effect; nearly all actives have a fitted effect of over 45% in size
# Shiga inhibitor = inhibitors of Shiga toxin in Vero cells | Vero cells, Shiga toxin protein synthesis inhibition reporter | inhibition, % at 38.7 µM | hit rate 9.2% among 290,000 | AID 2315; in the data active means inhibition mostly above about 28%, no sharp cut-off; inactive means mostly below about 43%; further: 0% is about no effect
# Lassa entry inh = Lassa virus entry inhibition; Lassa virus pseudotype entry inhibition, cell reporter; Potency, µM (doses to about 37.9 µM), inactives show top-dose activity change, negative = inhibition, actives largely listed as inhibitors; hit rate 1.2% among 300,000; calls by dose curve; tested in HEK293 cells; further: potency means the concentration at half of the fitted maximal effect; on the % scale 0 is the no-effect control and ±100 the full control effect; nearly all actives have a fitted effect of over 50% in size
# CHX counter = counter-screen hit for Shiga toxin inhibitors, cycloheximide; cell reporter, cycloheximide protein synthesis inhibition counterscreen; hit rate 12% among 300,000; AID 2314; max response, %; in the data active means max response mostly above about 13%, no sharp cut-off; inactive means mostly below about 14%; further: read at 38.3 µM for the half of the compounds with a filed dose; 0% is about no effect
# * hit, by the source's call; ? = inconclusive; nt = no result given; [ ] = dose if it differs, or a comment.
SMILES,Marburg entry inh,HCV inhibitor,FMDV inh,Shiga inhibitor,Lassa entry inh,CHX counter
Cc1cccc(-n2nnnc2SCC(=O)NCC2CCCO2)c1 (stereo not given),nt,-3%,?,93,nt,1
Clc1ccccc1CN1CCN(c2ccccc2)CC1,-22%,-9%,0%,-1,8%,-2
O=C(CSc1cn(CCNC(=O)c2ccccc2F)c2ccccc12)Nc1ccccc1F,-16%[46.1 µM],nt,-27%,nt,-2%[46.1 µM],nt
N#C/C(=C\Nc1ccccc1SC(F)(F)F)c1nc(-c2ccccc2)cs1,nt,11%,-7%,-7,nt,-6
CCN1CCN(c2nc3c(C)cccn3c(=O)c2/C=C(\C#N)C(=O)NCCOC)CC1,nt,5%,-14%,-5,nt,1
O=C(Nc1cccc(C(=O)O)c1)Nc1ccccc1Cl,8.9µM*,6%,10µM*,98*,4µM*,31*
Cn1cnc([N+](=O)[O-])c1Sc1ncnc2nc[nH]c12,18µM*,17%,?,0,?,0
Cc1ccc(-n2c3c(cc(C(=O)NC4CCSC4=O)c2=O)C(=O)CCC3)cc1 (stereo not given),?,14%,0%,-14,14%,-3
O=c1c(-c2ccccc2)nc2cnc(Oc3ccccc3)nc2n1C[C@H]1CCCO1,nt,nt,-5%,nt,nt,nt
O=C(CSc1ccc(-c2ccccc2)nn1)N1CCOCC1,?,5%,43%,19,3%,24*
CC12CCC(C(=O)n3c1nc1ccccc13)C2(C)C (stereo not given),0%,0%,nt,-11,5%,-2
CC(=O)Oc1ccc2c(=O)c(-c3nc4ccccc4s3)coc2c1,?,-2%,-48%,95*,1%,60*
C=CCS(=O)(=O)N1CCCC(N(C)CCc2ccc(OC)c(OC)c2)C1 (stereo not given),nt,5%,4%,7,nt,-1
COc1cc(N2CCOCC2)ccc1C=C(C#N)C#N,10%[46.1 µM],-10%,24%,-8,1%[46.1 µM],-5
COc1ccccc1C(=O)Nc1ccc2c(c1)nc(CCNC(C)=O)n2C,19%,?,43%,26,21%,17*
CCn1c(SCC(=O)N/N=C/c2c[nH]c3ccccc23)nnc1-c1ccc(Cl)cc1,?,-25%,?,-11,?,-2
O=C(CCl)Nc1cccc(Oc2ccccc2)c1,?,?,13µM*,-2,-2%,7
COc1ccc(OC)c(CNc2nc3ccccc3n2CCN2CCCCC2)c1,?,11µM*,-10%,-7,-11%,-4
Cc1cc(O)c(-c2cc(C(=O)Nc3cccnc3)[nH]n2)cc1C,nt,-4%,36%,52*,nt,43*
Nc1c(Br)cc(Br)c2c1C(=O)c1c(cccc1S(=O)(=O)O)C2=O,20%[46.1 µM],8%,-17%,nt,-11%[46.1 µM],nt
COc1ccccc1N1CCN(C(=O)CNC(=O)c2ccc(Cl)cc2Cl)CC1,-18%[46.1 µM],?,-21%,-6,-24%,2
CCOC(=O)C1CCCN(c2c(NCCC(C)C)c(=O)c2=O)C1 (stereo not given),8%,-3%,2%,-11,20%,-3
C=C(C)Cn1c(=O)c2c(nc3n2CCN3c2cccc(Cl)c2C)n(C)c1=O,4%,?,22µM*,-12,-11%,-4
COc1cc(COc2ccc3c(C)c(Cc4ccccc4)c(=O)oc3c2C)cc(OC)c1OC,?,6.3µM*,?,11,-1%,-2
O=C(N1CCN(c2cccc(Cl)c2)CC1)C1(c2cccs2)CCOCC1,?,?,35µM*,-3,?,1
SMILES,Marburg entry inh,HCV inhibitor,FMDV inh,Shiga inhibitor,Lassa entry inh,CHX counter
CCN1C(=O)CC(c2ccccc2)N(C2CCCC2)c2nc(Nc3ccc(C(=O)NC4CCN(C)CC4)cc3OC)ncc21 (stereo not given),nt,8.9µM*,-21%,nt,nt,nt
CCN(CC)S(=O)(=O)c1ccc2oc(Nc3ccc(OC)cc3OC)nc2c1,0%[46.1 µM],10µM*,-20%,17,-9%,-2
O=C(Nc1nc(=O)n(C(=O)C2CC2)s1)c1ccccc1,?,?,10%,2,0%,27*
O=C(Nc1ccc(NC(=O)c2ccccc2F)cn1)c1ccco1,4µM*,-1%,-43%,36,?,18*
S=C(Nc1ccccc1Cl)Nc1ccc(Cl)cc1Cl,0%,6%,?,10,3%,1
CC(=O)N/C(=C/c1ccc2c(c1)OCO2)C(=O)O,?,-8%,9%,8,0%,1
c1cc(-c2cc3nc(NCC4CC4)ccn3n2)ccc1OCCN1CCOCC1,nt,nt,0%,nt,nt,nt
CCc1ccc(N(C(=O)c2snc(C(N)=O)c2N)C(C(=O)NCC2CCCO2)c2cccs2)cc1 (stereo not given),?,?,10%,57,?,37*
Cc1nn(-c2ccccc2)c(Cl)c1C(=O)NNC(=O)c1ccccc1O,nt,10µM*,38%,nt,nt,nt
COc1ccc(OC)c(NC(=O)c2cc3sccc3n2C)c1,-3%,?,10%,29,5%,6
COc1ccccc1-c1ccc(SCc2cccc(C)c2)nn1,16%,-7%,-9%,29,12%,23*

# High-throughput results: PubChem, National Center for Advancing Translational Sciences (NCATS)
